Screening data deposited in PubChem BioAssay by Sanford-Burnham Center for Chemical Genomics.
tim10-1 inh: tim10-1 yeast growth inhibition. actives 2.2% (n = 330,000). inhibition, % at 20 µM. S. cerevisiae tim10-1 ts strain growth, BacTiter-Glo, 24 h;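 active means inhibition of at least 40%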;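 further: mutant grown at 25 °C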
TIM10 inh: growth inhibitors of TIM10 yeast strain; AID 463195; inhibition, % at 10 µM; actives 1.4% (n = 330,000); S. cerevisiae TIM10 strain growth, BacTiter-Glo luminescence, 24 h;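 active means inhibition of 40% or more at the single tested concentration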;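 further: wild-type TIM10 isogenic control strain grown at permissive 25 °C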
tim23-1 inh: inhibits growth of tim23-1 mutant yeast; S. cerevisiae tim23-1 growth, BacTiter-Glo luminescence, 24 h; actives 1.3% (n = 330,000); AID 463212; inhibition, % at 20 µM;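 active means growth inhibition of the mutant yeast at or above 50%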;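 further: temperature-sensitive mutant grown at 25 °C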
NALP1 inh: blocks the NALP1 inflammasome reconstituted in yeast | actives 0.61% (n = 280,000) | S. cerevisiae NALP1/ASC/caspase-1 growth, X-gal OD620, 72 h | inhibition, % at 10 µM; in the data active means inhibition mostly above about 24%, no sharp cut-off; inactive means mostly below about 32%
NLRP3 yeast inh: inhibitors of NALP3 inflammasome in yeast; Yeast reconstituted NLRP3/ASC/caspase-1, beta-gal luminescence, 24 h; inhibition, % at 10 µM; actives 0.39% (n = 330,000); AID 2825;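 active means inhibition of 50% or more; inactive means inhibition below 50%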
tim10-1 conf: tim10-1 yeast growth inhibition, confirmed; shares compounds with tim10-1 inh; S. cerevisiae tim10-1 ts strain growth, BacTiter-Glo, 24 h; inhibition, % at 20 µM; actives 56% (n = 7,400); AID 463213;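 active means inhibition of yeast growth at or above a set limit in either of two repeat tests at 20 µM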;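 further: tim10-1 mutant grown at permissive 25 °C to find synthetic lethal compounds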
TIM10 conf: confirmation of TIM10 yeast growth inhibitors. shares compounds with TIM10 inh. S. cerevisiae tim10 strain growth, BacTiter-Glo luminescence, 24 h. actives 63% (n = 4,600). inhibition, % at 10 µM;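 active means inhibition of yeast growth at or above a set limit in either of two replicates at 10 µM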; further: this counterscreen used the strain with wild-type TIM10
tim23-1 confirm: tim23-1 yeast growth inhibition, confirmed | shares compounds with tim23-1 inh | S. cerevisiae tim23-1 growth, BacTiter-Glo luminescence, 24 h | inhibition, % at 20 µM | actives 83% (n = 4,400) | AID 463218;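 active means inhibition above about 39% in either of two replicate wells at 20 µM, limit read from the data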;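 further: temperature-sensitive tim23-1 mutant grown at 25 °C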
Hits are given with their value; 0 = inactive; - = no result given. Sampled rows, rich in hits. Any-hit rate of the full collection: about 4%.

SMILES	tim10-1 inh	TIM10 inh	tim23-1 inh	NALP1 inh	NLRP3 yeast inh	tim10-1 conf	TIM10 conf	tim23-1 confirm
COc1ccc(-c2nc3scc(-c4ccc(OC)c(OC)c4)c3c(=O)o2)cc1	0	0	0	0	0	-	-	-
Cc1ccc(CC(=O)Nc2ccc(F)c([N+](=O)[O-])c2)cc1C	0	0	0	0	0	-	-	-
CC/C(=N/NC(=O)c1ccc2c(c1)OCO2)c1ccccc1O	0	0	0	-	0	-	-	-
COc1ccc(OCC(O)CN2CC(C)OC(C)C2)cc1 (stereo not given)	0	0	0	0	0	-	-	-
CCc1nc2ccccc2c2nc3ccccc3n12	59	44	51	0	0	46	0	48
CC(C)OCCCNC(=O)C(Cc1ccccc1)NS(=O)(=O)c1ccc2c(c1)CCC(=O)N2 (stereo not given)	0	0	0	0	0	-	-	-
COc1ccccc1C1CCN(c2ccc(CO)cc2[N+](=O)[O-])CC1	64	42	64	0	0	61	36	73
CCOc1ccc2nc(NC(=O)c3ccoc3C)sc2c1	75.5	67.7	80.2	0	0	76.1	68.8	84.8
O=C(Nc1cccs1)Nc1ccccc1Br	0	0	0	0	0	-	-	-
CCCOc1ccccc1/C=C(\C#N)C(=O)Nc1cccnc1	73.4	53.7	84.9	0	0	48.1	46.1	70.9
CC1(C)CC(=NOC(=O)c2ccccc2)CC(C)(C)N1O	58	58	68	0	0	61	70	78
COC(=O)c1ccc(OC(=O)CCc2cc(OC)c(OC)c(OC)c2)cc1	0	0	0	0	0	-	-	-
O=C(OCn1ncc(Cl)c(Cl)c1=O)c1ccc(C(F)(F)F)cc1	75	42	78	0	0	74	41	79
O=C(c1ccc2nsnc2c1)N1CCN(c2ccc([N+](=O)[O-])cc2)CC1	0	0	0	0	0	-	-	-
Nc1c(Cl)cc2c(c1Oc1ccccc1)C(=O)c1ccccc1C2=O	52	54	66	0	0	0	48	67
Cc1ccc(N2CCN(C(=O)c3cc(-c4ccc(F)cc4)[nH]c3C)CC2C)cc1 (stereo not given)	52	0	74	0	0	51	-	55
Cc1ccc(C(C)C)cc1NC(=O)Nc1ccc([N+](=O)[O-])cc1	75.7	68.5	74.7	0	0	79.3	67.2	83.0
Cc1ccccc1C1(CCN2CCCCC2)CCOC(C)(C)C1 (stereo not given)	0	0	0	0	0	-	-	-
Cc1cc(N=NC(=O)c2ccccc2O)c2ccccc2c1O	0	0	0	0	0	-	-	-
Cc1ccc(NC(=O)COc2cccc(-n3cnnn3)c2)cc1[N+](=O)[O-]	0	0	0	0	0	-	-	-
CCC[n+]1c2ccccc2cc2ccccc21	68	66	56	0	0	66	62	60
COc1ccc(CN2C(=O)C(C)=C(C)C2OC)cc1 (stereo not given)	0	0	0	0	0	-	-	-
CCC(C(=O)O/N=C(\N)c1cccc(C)c1)c1ccccc1 (stereo not given)	63	54	61	0	0	53	0	55
CN1CCN(S(=O)(=O)c2ccc(NC(=O)c3ccccc3F)cc2)CC1	0	0	0	0	0	-	-	-
CCN(CC)c1nc(OCCNC(=O)Nc2ccccc2)nc(N(CC)CC)n1	42	0	62	0	0	35	-	50
O=C(CNC(=O)c1cc(Cl)cc([N+](=O)[O-])c1)NC1CC1	0	0	0	-	0	-	-	-
Cc1ccc(-c2nnc(N3CCN(C(=O)c4cccs4)CC3)c3ccccc23)cc1	55	0	69	0	0	50	-	59
CNC(C)C#Cc1ccc2c(=O)c3cc(C)c(C)cc3oc2c1 (stereo not given)	42	0	51	-	0	38	-	59
CC1CCC/C=C/C(=O)c2c(O)cc(O)cc2CC(=O)O1 (stereo not given)	54.5	40.0	53.3	0	0	49.1	50.8	54.5
Cc1ccc(OCC(=O)NCCNC(=O)c2cnccn2)cc1C	0	0	0	0	0	-	-	-
